Mtb FBA inh = Mtb FBA enzyme inhibitors, primary screen, biochemical, fluorescence, strain H37Rv | purified M. tuberculosis FBA, fluorescence read-out | 360,000 tested, 2.3% active | inhibition, % at 1 µM; in the data active = inhibition above about 27%;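 note: 0% = vehicle and 100% = reference inhibitor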
Target sequence (P9WQA3 whole entry, looked up): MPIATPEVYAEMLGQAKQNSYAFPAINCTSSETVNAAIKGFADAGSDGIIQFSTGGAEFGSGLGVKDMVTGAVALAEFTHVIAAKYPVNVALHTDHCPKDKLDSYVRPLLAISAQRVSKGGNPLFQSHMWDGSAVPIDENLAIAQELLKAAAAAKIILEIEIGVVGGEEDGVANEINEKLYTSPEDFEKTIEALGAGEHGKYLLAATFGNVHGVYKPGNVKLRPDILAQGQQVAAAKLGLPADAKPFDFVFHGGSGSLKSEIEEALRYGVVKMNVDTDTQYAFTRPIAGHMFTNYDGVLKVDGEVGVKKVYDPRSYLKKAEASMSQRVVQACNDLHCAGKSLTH
Yp Topo-I inh = Yersinia pestis topoisomerase I inhibitors, primary screen, biochemical, cleavage product accumulation, plate reader, single point. 360,000 tested, 0.064% active. activity, % at 10 µM. AID 504884, 2011. Y. pestis Topo-I cleavage product accumulation. DNA topoisomerase I (Yersinia pestis CO92); in the data active = activity above about 50%, passing the limit was not always enough
GDH-TPI counter = GDH-TPI coupling enzyme inhibitors, primary screen, artefact control for M. tuberculosis FBA inhibitor project, biochemical, absorbance, full deck; 360,000 tested, 1.2% active; inhibition, % at 4.8 µM; GDH-TPI coupled enzyme counterscreen, NADH absorbance; AID 588335, 2011; in the data active = inhibition above about 30%;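 note: 0% = DMSO wells and 100% = wells lacking the enzyme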
PrPC TRFRET = inhibitors of human cell surface prion protein PrPC, primary screen, cell-based, TR-FRET; inhibition, % at 13.8 µM; 370,000 tested, 0.43% active; TR-FRET read-out; in the data active = inhibition above about 24%; note: 0% = median of the test wells and 100% = reference compound wells
TcdB inh = TcdB glycohydrolase inhibitors, primary screen, biochemical, single point, plate reader; inhibition, % at 9.99 µM; 350,000 tested, 0.24% active; AID 652162, 2013; Toxin B (Clostridioides difficile), P18177; TcdB glycohydrolase enzymatic assay; in the data active = inhibition above about 10%
The depositor's hits bear a star; . = no result shown; + = active, no number. This is a sample that favours compounds with a hit; in the whole collection about 3.2% have one here.

SMILES	Mtb FBA inh	Yp Topo-I inh	GDH-TPI counter	PrPC TRFRET	TcdB inh
COCCN1C=C(C(=O)OC)C(c2ccccc2Cl)C(C(=O)OC)=C1	+	-8	0	3	1
Cc1ccc(CSC2=Nc3ccccc3C3=NC(=O)CN23)cc1	6	157*	6	4	1
O=C(Nc1nc2nccc(-c3ccccc3)n2n1)C(Cl)(Cl)Cl	173*	0	21	7	0
COC(=O)c1ccc(C(=O)OC)c(NC(=S)N2CCN(c3cccc(Cl)c3)CC2)c1	20	19	-2	7	.
COC(=O)Cn1c(=NC(=O)c2ccc(S(=O)(=O)N3CCOCC3)cc2)sc2cc(S(N)(=O)=O)ccc21	2	5	32*	4	1
C[C@@H]1CN([C@@H](C)CO)C(=O)Cc2cc(NC(=O)Cn3cnnn3)ccc2O[C@H]1CN(C)Cc1ccc(-c2ccccc2)cc1	.	.	.	.	0
OC(CNCc1ccccc1)c1ccccc1 (stereo unspecified)	-1	-4	-6	-2	0
c1coc(-c2nnc(-c3cccs3)o2)c1	150*	-4	6	-2	.
CCCNC(=O)[C@H]1[C@H](CO)[C@H]2Cn3c(ccc(-c4cncnc4)c3=O)[C@H]2N1C(=O)c1ccccc1F	.	.	.	.	1
C[C@@H]1CCCCO[C@H](CN(C)C(=O)NC2CCCCC2)[C@H](C)CN([C@@H](C)CO)C(=O)c2cc(NC(=O)CCC(F)(F)F)ccc2O1	.	.	.	.	0
COc1ccccc1-c1nnc2n1N=C(c1ccc(O)c(O)c1)CS2	-5	8	36*	.	.
CCCCc1cc(=O)oc2cc(C)cc(OCC(=O)N3CCC(C(=O)O)CC3)c12	124*	2	18	-2	1
O=C(NCc1cccs1)c1cnc2sccn2c1=O	2	0	45*	-4	1
c1ccc(CCNc2cnccn2)cc1	+	-2	13	-3	2
CCC(Sc1nc(-c2cccc(OC)c2)c(C#N)c(=O)[nH]1)C(=O)Nc1nnc(C(C)C)s1 (stereo unspecified)	0	8	5	-7	2
Oc1ccc(/C=N/Nc2nc(N3CCCC3)nc(N3CCCC3)n2)cc1O	0	13	16	-8	21*
CCOC(=O)c1sc(=S)n(-c2ccccc2)c1C	2	-2	34*	3	2
Cc1ccc(/C=N\Nc2nc3ccc(Cl)cc3[nH]2)o1	-1	-18	45*	3	0
CS(=O)(=O)N1[C@H](C#N)[C@H](c2ccc(-c3ccccc3F)cc2)[C@@H]1CO	.	.	.	.	1
CNc1cccc(-c2ccc(C(C)=O)s2)n1	0	4	5	-27	1
CN(C)c1ccc(C=Nc2cnn(C)c2C(N)=O)cc1	-2	-9	35*	3	.
Nc1nc2c(C(=O)N3CCOCC3)nnn2c2ccccc12	117*	-1	11	5	0
C[C@@H](NC(=O)C[C@@H]1C=C[C@@H](NS(=O)(=O)c2cccc(F)c2)[C@H](CO)O1)c1ccccc1	.	.	.	.	0
Cc1ccc(C2C(C(=O)c3cc4ccccc4o3)=C(O)C(=O)N2c2cc(C)on2)cc1 (stereo unspecified)	9	85*	14	12	3
CC(=O)OC(C)(C)/C=C/C(=O)[C@](C)(O)[C@H]1[C@H](O)C[C@@]2(C)[C@@H]3CC=C4[C@H](C[C@H](O)C(=O)C4(C)C)[C@]3(C)C(=O)C[C@]12C	-1	9	7	.	.
O=S(=O)(N/N=C\C=C\c1ccccc1)c1ccccc1	-5	-1	31*	-1	1
Cc1nccc2c1[nH]c1ccc(Br)cc12	7	0	9	1	0
CCOP(=O)(c1ccccc1)c1nc(-c2ccccc2C)oc1N1CCCCC1 (stereo unspecified)	.	.	.	5	.
Cc1ccc(-n2c(N)c(C#N)c(-c3ccc(Cl)cc3)c(C#N)c2=O)cc1	4	8	15	4	.
C[C@H]1CN([C@@H](C)CO)C(=O)Cc2cc(NC(=O)C3CC3)ccc2O[C@@H]1CN(C)C(=O)Nc1cccc2ccccc12	.	.	.	.	1

Source: PubChem BioAssay (several laboratories)
